Reference: PubChem BioAssay AID652105 (National Center for Advancing Translational Sciences (NCATS), 2013)
Hit rate of the full screen: of about 330,000 compounds, about 4,100 (1.2%) were called active. Inconclusive results (about 2%) are left out. Rule for the calls: active = max response of -50% or lower; inconclusive = between -30% and -50%; inactive = -30% or higher. The entries come from a sample that favours actives as a whole.

Each compound was assayed against Phosphatidylinositol 5-phosphate 4-kinase type-2 alpha (Homo sapiens) (UniProt P48426) (assay: qHTS for Inhibitors of phosphatidylinositol 5-phosphate 4-kinase (PI5P4K)). Conditions: PI5P4Kalpha enzyme, ADP-Glo luminescence, 60 min; active compounds read low.
Outline: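 ADP-Glo luminescence end-point read after a 60 min room-temperature kinase reaction of PI5P4Kalpha plus substrate, initiated with ATP at 5 microM final. Buffer: 0.038 M HEPES pH 7.4, EGTA, 0.1% CHAPS, 5% DMSO.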
% is set by controls: 0 for no effect and ±100 for the full control effect.
Note: value at the top dose of about 77 µM.

Sequence of Phosphatidylinositol 5-phosphate 4-kinase type-2 alpha (Homo sapiens) (P48426 whole entry, looked up): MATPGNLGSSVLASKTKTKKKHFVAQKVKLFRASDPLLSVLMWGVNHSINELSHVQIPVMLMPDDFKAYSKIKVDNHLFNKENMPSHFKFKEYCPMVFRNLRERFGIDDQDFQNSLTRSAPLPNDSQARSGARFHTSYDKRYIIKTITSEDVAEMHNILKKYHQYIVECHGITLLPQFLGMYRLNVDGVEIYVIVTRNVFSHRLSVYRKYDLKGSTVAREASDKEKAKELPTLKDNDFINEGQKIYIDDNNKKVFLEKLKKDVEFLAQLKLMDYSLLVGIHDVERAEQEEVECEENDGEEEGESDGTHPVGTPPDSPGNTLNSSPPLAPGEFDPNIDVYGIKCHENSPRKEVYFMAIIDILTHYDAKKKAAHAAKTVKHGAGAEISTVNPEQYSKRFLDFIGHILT

Max response, inactive:
O=C(Cc1ccc([N+](=O)[O-])cc1)NCCS(=O)(=O)N1CCN(c2ccccc2)CC1 -2.51%, CN(Cc1cn(Cc2ccc(C(F)(F)F)cc2)nn1)C1CN(Cc2cn(Cc3ccc(C(F)(F)F)cc3)nn2)S(=O)(=O)C1 (stereo not drawn) 11.5%, Cc1ccnc(N2CCCC(C(=O)NC3CC3)C2)n1 (stereo not drawn) -0.042%, C=CCc1cccc(/C=N/NC(=O)COc2ccc(-n3cnnn3)cc2)c1O -0.249%, O=C(c1ccc(CS(=O)Cc2ccccc2Cl)o1)N1CCN(c2ccccc2)CC1 (stereo not drawn) -2.59%, Fc1ccc(/C=N/n2c(COc3ccccc3)n[nH]c2=S)cc1 5.11%, Cc1nnc(NC(=O)CCCOc2ccccc2)s1 -10%, Cc1cccnc1C(NC(=O)C1CCN(Cc2ccc(Cl)c(Cl)c2)CC1)c1ccc(Cl)cc1 (stereo not drawn) 13.1%, COCCCN1C(=O)c2ccc(C(=O)Nc3ccc(OC)cc3OC)cc2C1=O 2.76%, COc1ccc(C(C)(O)c2nc(-c3cc(F)cc(F)c3)cs2)cc1 (stereo not drawn) 30.3%, O=C1[C@H]2[C@@H](c3ccc(C(F)(F)F)cc3)N[C@]3(CCCN(Cc4ccc(Cl)cc4)C3=O)[C@H]2C(=O)N1Cc1ccccc1 6.21%, COc1ccc(C(O)c2nc(-c3ccc4c(c3)OCO4)cs2)cc1 (stereo not drawn) -1.53%, O=C(Cn1cnc2c(OCc3ccccc3)ncnc21)NCCCn1ccnc1 1.01%, O=C1CCCC(O)=C1N=Nc1ccc(S(=O)(=O)N2CCOCC2)cc1 -20.1%, Cc1ccccc1Cn1c(C)c(C(=O)NCc2cccc(C(F)(F)F)c2)sc1=O 6.94%, CN(CC(=O)Nc1cccc(F)c1)C(=O)CC1CCCC1 2.62%, CC(C)C[C@@H](COCc1ccc(Cl)cc1)N1CCN(C(=O)c2ccc(Cl)cc2Cl)CCC1=O 15.2%, COc1ccc(NC(=O)C2Cc3c(-c4cccc(NC(C)=O)c4)ccnc3O2)cc1OC (stereo not drawn) -8.09%, CN1CCN(C(=O)c2ccc(NC(=O)c3ccc(Br)o3)cc2)CC1 -0.458%, O=C(COc1ccccc1)Nc1ccc(C(=O)N2CCCC2)cc1 6.33%, C#CCOCCOCCOCCNc1nc(N2CCN(C(=O)[C@H](C(C)C)n3cc(CCO)nn3)CC2)nc(N2CCN(C(=O)[C@H]([C@@H](C)CC)n3cc(CCCN=C(N)N)nn3)CC2)n1 -3.39%, CCOC(=O)C=Cc1ccc(C(=O)OCC)[nH]1 2.97%, COC(=O)c1sc(NC(=O)COC(=O)C2CCC2)c(C(=O)OC)c1C 16.3%, O=C(NCc1cccs1)c1ccc(Br)o1 4.81%, O=C(NCc1ccco1)c1cccc(-c2ccc3nncn3c2)c1 5.11%, Nc1c(N(Cc2ccco2)C(=O)c2cccc(F)c2)c(=O)[nH]c(=O)n1Cc1ccccc1 -14.9%, CCN1C(=O)[C@@H]2[C@@H]3CN(S(=O)(=O)c4ccccc4C)[C@@H](c4ccc(Cl)cc4)[C@@H]3C(=O)C[C@@H]2C1=O -5.23%, CCCC(=O)N1CCC1(C)C(=O)NCc1ccc(SC)cc1 (stereo not drawn) 0.695%, CCOc1cc(/C=N/NC(=O)c2cc(-c3ccccc3)nc3ccccc23)ccc1O 1.21%, S=C(NCCc1ccccc1)Nc1ccccc1 -4.55%, CCC(C(=O)NC(C)(C)C)n1c(-c2ccccc2)nc2ccccc21 (stereo not drawn) 1.82%, C#CCN(C[C@@H]1[C@@H](OC(=O)NC2CC2)[C@@H](OC(=O)NC2CC2)Cn2c(=O)ccc(=O)n21)S(=O)(=O)c1ccc(C)cc1 -1.14%, CCOC(=O)C1C(C)C(C(C)(C)C)N(S(=O)(=O)c2ccc(C)cc2)C1c1ccccc1 (stereo not drawn) 6.25%, CC(=O)C1=CCC(c2ccccc2)N(S(=O)(=O)c2ccc(C)cc2)C1 (stereo not drawn) -0.133%, COc1cncc(-c2cnc3sc(NCCc4ccccn4)nn23)c1 -5.87%, COc1cccc(CNC(=O)[C@@H]2CCCN2C(=O)[C@@H]2CCCN2C(=O)c2ccccc2)c1 -1.24%, CC1=NN(c2ccccc2)C(=O)C1C(=O)c1ccc([N+](=O)[O-])cc1 (stereo not drawn) 0.85%, CCOC(=O)[C@]12CCCC=C1N(CCC1=CCCCC1)C(=O)[C@H](CC(=O)N1CCN(C(=O)c3ccco3)CC1)C2 -6.59%, C=CCSc1nc2c(c(=O)[nH]c(=O)n2C)n1Cc1ccccc1 7.13%, Cc1cc(=O)n2[nH]c(-c3cccc(Cl)c3)cc2n1 -3.84%, Cc1cc2nc(-c3ccc(F)cc3)c(Cc3ccsc3)n2c(C)c1Br 7.62%, Clc1cccc(-c2nc3nc4ccccc4nc3n2Cc2ccco2)c1 -4.59%, CCOC(=O)N1CCN(C(=O)C[C@@H]2C[C@@]3(C(=O)OC)CC(C)(C)CC=C3N(Cc3ccco3)C2=O)CC1 -4.8%, COc1cccc2sc(N(CCCN(C)C)C(=O)C(c3ccccc3)c3ccccc3)nc12 12.8%, Cc1ccc(Cc2c(-c3ccccc3)nc3ccc(Cl)cn23)cc1 3.67%, COc1ccc(NC(=O)CCC(=O)Nc2nnc(C3CCCCC3)s2)cc1 0.477%

Max response, active:
C=C(C)C(=O)O[C@H]1C/C(C)=C\C(=O)/C=C(\C)[C@H](O)[C@@H]2OC(=O)C(=C)[C@@H]21 -56.7%, CC(=O)c1ccc(S(=O)(=O)N2CCN(C(=O)/C=C/c3ccc4ccccc4n3)CC2)cc1 -58.5%, O=C(Cn1cnc2c(OCc3ccccc3)ncnc21)NCc1nc2ccccc2[nH]1 -52.2%, O=c1ccc2c(-c3ccccc3S(=O)(=O)O)c3ccc(O)c(O)c3oc-2c1O -99.8%, CC(C)N=C1CCCC1C(=S)SSC(=S)C1CCCC1=NC(C)C (stereo not drawn) -54.3%, N#CCC(=O)Nc1ccc(C(=O)OCC(=O)Nc2sc3c(c2C#N)CCCC3)cc1 -64.2%, CC(=O)Nc1cccc(-c2cc(NC=O)c3ncc(-c4ccc(F)c(Cl)c4)n3c2)c1 -70.3%, COc1ccc(C(=O)N2CCC(C(=O)Nc3ccc(C)cc3)CC2)cc1 -67.6%, CN(C(=O)COC(=O)c1cc(-c2ccco2)nc2ccccc12)C1CCS(=O)(=O)C1 (stereo not drawn) -66.2%, Cc1ccc(C(=O)O)cc1-c1ccc(/C=C2\SC(=O)N(CC(=O)Nc3ccc4c(c3)OCO4)C2=O)o1 -59.9%, COc1ccc(Cc2nnc(NC(=O)Cc3cccs3)s2)cc1 -87.6%, CC(=O)N1CC[n+]2c(-c3ccc([N+](=O)[O-])cc3)csc21 -61%
